Results filed as inconclusive are left out. The source made the active and inactive calls. Unless noted, calls come from the whole dose curve; as a rule, active = well fitted curve in the direction sought with a large enough effect in the repeat runs; inconclusive = weak or mixed curves; inactive = no such curve, though single readings can be large; an effect the other way counts as inactive or inconclusive.

The target in assay [1] is Acetylcholinesterase (Homo sapiens) (UniProt P22303). Nature of the assay: Acetylcholinesterase (AChE) small molecule antagonists: enzyme-based qHTS assay (AID 1347397; calls by dose curve; note: nearly all actives have a fitted effect of over 55% in size). The following applies: Potency: AChE enzyme activity inhibition. Put shortly: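 Compound or DMSO vehicle was pin-transferred onto recombinant human AChE (50 mU/mL as dispensed) and left 30 min at room temperature. Acetylthiocholine with DTNB then started the reaction, read colorimetrically 10 min later.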
Chain of Acetylcholinesterase (Homo sapiens) (P22303 whole entry, looked up): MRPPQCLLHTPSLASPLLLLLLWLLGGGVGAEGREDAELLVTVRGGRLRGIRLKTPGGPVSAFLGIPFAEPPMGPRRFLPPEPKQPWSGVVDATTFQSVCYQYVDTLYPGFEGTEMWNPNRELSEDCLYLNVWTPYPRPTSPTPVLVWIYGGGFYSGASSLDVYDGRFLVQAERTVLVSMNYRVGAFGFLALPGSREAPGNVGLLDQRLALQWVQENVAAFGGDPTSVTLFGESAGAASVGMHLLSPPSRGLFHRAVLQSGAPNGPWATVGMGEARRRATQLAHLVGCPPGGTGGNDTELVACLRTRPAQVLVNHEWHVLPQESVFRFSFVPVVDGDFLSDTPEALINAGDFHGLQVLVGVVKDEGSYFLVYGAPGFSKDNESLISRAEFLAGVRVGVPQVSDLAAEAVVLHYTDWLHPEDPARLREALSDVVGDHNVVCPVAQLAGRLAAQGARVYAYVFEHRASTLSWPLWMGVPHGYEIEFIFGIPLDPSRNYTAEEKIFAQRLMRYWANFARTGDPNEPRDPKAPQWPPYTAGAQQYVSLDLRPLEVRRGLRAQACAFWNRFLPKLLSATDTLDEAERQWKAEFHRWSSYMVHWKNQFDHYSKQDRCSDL
For orientation: In qHTS, concentration-response curves come from the screen itself.

Assay [2] shares this target. Briefly: Acetylcholinesterase (AChE) small molecule antagonists: fluorescence cell-based qHTS assay (AID 1347398; calls by dose curve; note: nearly all actives have a fitted effect of over 50% in size). Particulars: Potency: AChE activity. The gist of the method:
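Using neuroblastoma SH-SY5Y cells as the enzyme source, test chemicals are preincubated 30 min at 37 C; AChE-driven acetylthiocholine cleavage is then quantified by thiocholine-dependent Thiolite Green fluorescence after 40 min at room temperature.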

Assay [3] has the same target. Briefly: Acetylcholinesterase (AChE) small molecule antagonists: enzyme-based qHTS assay with human liver microsomes (AID 1347399; calls by dose curve; note: nearly all actives have a fitted effect of over 60% in size). The following applies: Potency: qHTS inhibition. The gist of the method:
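Recombinant human AChE (50 mU/mL in the enzyme mix) and human liver microsomes (0.25 mg/mL final) were preincubated with compound and NADPH (0.25 mg/mL final) for 30 min at 37 C. Acetylthiocholine/DTNB was then added; thiocholine was read colorimetrically after 10 min at room temperature.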

The target of assay [4] is Cytochrome P450 2D6 (Homo sapiens) (UniProt P10635). Briefly: Cytochrome P450 Family 2 Subfamily D Member 6 (CYP2D6) small molecule antagonists: luciferase reporter qHTS assay (AID 1671196). Note: nearly all actives have a fitted effect of over 50% in size. The gist of the method:
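Room-temperature luminescent CYP2D6 activity assay: compound preincubated 10 min with enzyme–substrate mix, NADPH-initiated reaction 1 h, detection reagent 20 min before reading.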
(In general: In a reporter assay the amount or activity of a reporter protein is the signal.)

Assay [5] has as its target Cytochrome P450 2C19 (Homo sapiens) (UniProt P33261). Nature of the assay: Cytochrome P450 Family 2 Subfamily C Member 19 (CYP2C19) small molecule antagonists: luciferase reporter qHTS assay (AID 1671197). Note: nearly all actives have a fitted effect of over 65% in size. Put shortly: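 CYP2C19 P450-Glo, 1536-well qHTS. Cpd + enzyme/proluciferin substrate 10 min RT; + NADPH regen, 37C 1 h; stop with luciferin detection reagent, 20 min RT, luminescence (RLU). Pos ctrl ketoconazole.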

The target in assay [6] is Cytochrome P450 1A2 (Homo sapiens) (UniProt P05177). Nature of the assay: Cytochrome P450 Family 1 Subfamily A Member 2 (CYP1A2) small molecule antagonists: luciferase reporter qHTS assay (AID 1671199). Note: nearly all actives have a fitted effect of over 50% in size. The gist of the method:
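Room-temperature CYP1A2 reaction with proluciferin substrate: compounds added from DMSO, 10 min preincubation, NADPH regeneration for 1 h. Luciferin detection reagent then added; luminescence recorded as RLU.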

Assay [7] addresses Voltage-gated inwardly rectifying potassium channel KCNH2 (Homo sapiens) (UniProt Q12809). Nature of the assay: Human Ether-a-go-go-Related Gene (hERG) channel small molecule antagonists: fluorescence cell-based qHTS assay (AID 1671200). Note: nearly all actives have a fitted effect of over 50% in size. Put shortly:
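Read-out: thallium influx as a surrogate for potassium, tracked as fluorescence (480 nm ex/540 nm em) every second for 2 min after Stimulus Buffer addition in dye-loaded hERG-U2OS cells.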
Background: Block of hERG is tested as a sign of cardiac risk.

Assay [8] has as its target Cytochrome P450 2C9 (Homo sapiens) (UniProt P11712). Nature of the assay: Cytochrome P450 Family 2 Subfamily C Member 9 (CYP2C9) small molecule antagonists: luciferase reporter qHTS assay (AID 1671198). Note: nearly all actives have a fitted effect of over 50% in size. Put shortly: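 CYP2C9 activity was measured with a P450-Glo proluciferin substrate. Enzyme–substrate mix was held with compound for 10 min at room temperature, then NADPH regeneration solution was added for 1 h at 37C. Luciferin product was read as luminescence.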

Assay [9] deals with Cytochrome P450 3A4 (Homo sapiens) (UniProt P08684). Briefly: Cytochrome P450 Family 3 Subfamily A Member 4 (CYP3A4) small molecule antagonists: luciferase reporter qHTS assay (AID 1671201). Note: nearly all actives have a fitted effect of over 50% in size. Put shortly:
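Luminescent readout (RLU) proportional to CYP3A4 activity, from luciferin generated off a proluciferin substrate. Enzyme–substrate mix plus compound 10 min at room temp, NADPH regeneration 1 h, detection reagent 20 min.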
Potency is the fitted concentration of half-maximal effect.

Chain of Cytochrome P450 1A2 (Homo sapiens) (P05177 whole entry, looked up): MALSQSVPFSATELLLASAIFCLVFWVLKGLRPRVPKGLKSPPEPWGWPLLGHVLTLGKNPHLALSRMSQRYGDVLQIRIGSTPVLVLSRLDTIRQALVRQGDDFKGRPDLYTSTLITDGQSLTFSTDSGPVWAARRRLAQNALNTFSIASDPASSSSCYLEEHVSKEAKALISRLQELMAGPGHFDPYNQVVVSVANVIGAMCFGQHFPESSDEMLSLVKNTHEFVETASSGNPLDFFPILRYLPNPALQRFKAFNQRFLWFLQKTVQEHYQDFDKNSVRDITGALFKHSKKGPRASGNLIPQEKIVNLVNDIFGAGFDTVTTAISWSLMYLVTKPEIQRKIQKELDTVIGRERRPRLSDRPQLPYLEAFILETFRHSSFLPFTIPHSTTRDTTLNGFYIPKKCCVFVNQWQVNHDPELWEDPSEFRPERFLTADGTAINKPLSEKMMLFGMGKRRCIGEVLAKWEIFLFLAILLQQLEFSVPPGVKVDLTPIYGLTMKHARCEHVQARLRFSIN
Chain of Cytochrome P450 2D6 (Homo sapiens) (P10635 whole entry, looked up): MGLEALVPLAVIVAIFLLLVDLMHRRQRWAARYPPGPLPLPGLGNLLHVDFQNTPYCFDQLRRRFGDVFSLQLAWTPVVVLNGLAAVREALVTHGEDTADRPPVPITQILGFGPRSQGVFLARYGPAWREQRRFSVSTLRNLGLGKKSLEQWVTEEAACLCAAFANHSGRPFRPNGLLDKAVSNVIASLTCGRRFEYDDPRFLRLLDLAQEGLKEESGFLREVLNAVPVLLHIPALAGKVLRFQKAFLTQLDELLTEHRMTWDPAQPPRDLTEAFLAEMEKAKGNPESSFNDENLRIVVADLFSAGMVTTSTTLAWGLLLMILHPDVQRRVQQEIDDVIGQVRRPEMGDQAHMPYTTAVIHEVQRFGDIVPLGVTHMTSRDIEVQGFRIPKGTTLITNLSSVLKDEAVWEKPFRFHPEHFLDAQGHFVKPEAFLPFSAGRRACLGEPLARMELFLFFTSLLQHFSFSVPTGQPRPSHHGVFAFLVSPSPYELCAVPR
Chain of Voltage-gated inwardly rectifying potassium channel KCNH2 (Homo sapiens) (Q12809 whole entry, looked up): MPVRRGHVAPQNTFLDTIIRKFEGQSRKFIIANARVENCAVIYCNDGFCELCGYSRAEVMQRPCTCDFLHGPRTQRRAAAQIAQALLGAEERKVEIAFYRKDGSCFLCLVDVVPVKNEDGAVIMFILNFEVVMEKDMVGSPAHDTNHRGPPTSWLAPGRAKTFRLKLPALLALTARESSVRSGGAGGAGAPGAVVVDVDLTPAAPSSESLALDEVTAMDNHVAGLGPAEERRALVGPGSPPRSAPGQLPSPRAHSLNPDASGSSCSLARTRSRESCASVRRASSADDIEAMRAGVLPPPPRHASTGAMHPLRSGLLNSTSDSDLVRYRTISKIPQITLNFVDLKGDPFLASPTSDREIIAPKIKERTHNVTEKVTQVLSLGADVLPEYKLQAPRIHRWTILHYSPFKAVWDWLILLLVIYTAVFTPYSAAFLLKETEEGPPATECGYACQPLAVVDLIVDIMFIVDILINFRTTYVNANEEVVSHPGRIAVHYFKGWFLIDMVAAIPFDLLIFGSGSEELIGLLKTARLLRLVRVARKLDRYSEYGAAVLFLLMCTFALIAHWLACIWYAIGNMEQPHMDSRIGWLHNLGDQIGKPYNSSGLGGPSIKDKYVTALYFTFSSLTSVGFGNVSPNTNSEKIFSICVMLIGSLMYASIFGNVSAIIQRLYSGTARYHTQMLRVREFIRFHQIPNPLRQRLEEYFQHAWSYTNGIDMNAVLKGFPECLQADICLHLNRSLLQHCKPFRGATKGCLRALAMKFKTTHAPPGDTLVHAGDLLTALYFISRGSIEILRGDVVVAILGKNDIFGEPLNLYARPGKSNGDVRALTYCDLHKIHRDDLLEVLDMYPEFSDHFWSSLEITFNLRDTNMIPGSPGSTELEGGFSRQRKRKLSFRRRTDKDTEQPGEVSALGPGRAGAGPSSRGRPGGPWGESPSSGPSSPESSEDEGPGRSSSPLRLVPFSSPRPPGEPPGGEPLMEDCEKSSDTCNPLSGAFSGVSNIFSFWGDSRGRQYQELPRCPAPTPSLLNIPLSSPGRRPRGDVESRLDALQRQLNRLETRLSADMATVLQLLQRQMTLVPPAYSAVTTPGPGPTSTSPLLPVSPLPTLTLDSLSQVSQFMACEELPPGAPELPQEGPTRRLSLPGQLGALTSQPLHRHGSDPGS
Chain of Cytochrome P450 2C9 (Homo sapiens) (P11712 whole entry, looked up): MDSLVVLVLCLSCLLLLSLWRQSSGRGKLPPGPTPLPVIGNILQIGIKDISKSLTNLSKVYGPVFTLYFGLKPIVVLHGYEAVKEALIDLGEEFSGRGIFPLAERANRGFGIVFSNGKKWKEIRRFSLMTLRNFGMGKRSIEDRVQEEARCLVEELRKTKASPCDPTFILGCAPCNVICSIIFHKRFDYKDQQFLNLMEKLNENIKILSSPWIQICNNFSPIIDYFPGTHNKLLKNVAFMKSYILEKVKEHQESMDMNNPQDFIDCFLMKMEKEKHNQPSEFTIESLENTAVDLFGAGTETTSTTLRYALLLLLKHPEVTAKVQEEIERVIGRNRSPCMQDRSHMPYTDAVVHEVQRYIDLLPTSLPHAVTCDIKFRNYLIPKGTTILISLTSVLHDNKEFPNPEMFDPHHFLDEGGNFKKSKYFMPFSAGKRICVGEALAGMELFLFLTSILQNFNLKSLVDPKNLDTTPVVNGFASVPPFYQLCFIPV
Chain of Cytochrome P450 2C19 (Homo sapiens) (P33261 whole entry, looked up): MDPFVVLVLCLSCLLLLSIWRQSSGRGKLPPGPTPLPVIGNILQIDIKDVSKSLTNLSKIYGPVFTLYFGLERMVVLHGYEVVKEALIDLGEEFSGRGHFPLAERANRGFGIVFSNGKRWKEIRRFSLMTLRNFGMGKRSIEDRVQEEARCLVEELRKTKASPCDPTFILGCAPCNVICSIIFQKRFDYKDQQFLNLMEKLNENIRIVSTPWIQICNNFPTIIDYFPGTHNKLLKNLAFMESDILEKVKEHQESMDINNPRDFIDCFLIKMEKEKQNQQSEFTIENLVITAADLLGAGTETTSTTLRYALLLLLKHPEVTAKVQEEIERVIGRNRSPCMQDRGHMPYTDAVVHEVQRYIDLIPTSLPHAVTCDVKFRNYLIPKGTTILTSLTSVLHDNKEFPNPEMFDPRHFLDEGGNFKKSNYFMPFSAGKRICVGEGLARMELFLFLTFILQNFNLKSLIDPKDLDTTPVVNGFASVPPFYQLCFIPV
Chain of Cytochrome P450 3A4 (Homo sapiens) (P08684 whole entry, looked up): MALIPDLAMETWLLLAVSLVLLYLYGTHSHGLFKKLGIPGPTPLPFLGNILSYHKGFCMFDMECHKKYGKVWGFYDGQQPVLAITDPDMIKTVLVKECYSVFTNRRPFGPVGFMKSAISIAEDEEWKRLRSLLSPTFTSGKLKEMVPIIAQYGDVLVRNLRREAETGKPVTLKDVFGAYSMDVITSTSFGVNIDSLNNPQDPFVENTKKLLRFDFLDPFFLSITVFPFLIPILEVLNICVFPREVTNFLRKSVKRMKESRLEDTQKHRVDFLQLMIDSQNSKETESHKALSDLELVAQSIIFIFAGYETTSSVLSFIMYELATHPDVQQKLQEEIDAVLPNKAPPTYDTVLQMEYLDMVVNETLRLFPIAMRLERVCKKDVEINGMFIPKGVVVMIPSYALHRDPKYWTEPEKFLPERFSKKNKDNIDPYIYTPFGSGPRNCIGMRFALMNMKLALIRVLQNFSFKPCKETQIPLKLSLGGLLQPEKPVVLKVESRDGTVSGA

`O=[N+]([O-])c1c2ccccc2cc2ccccc12`: the Potency entry in assay [1], in [2], in assay [3] and in assay [7] was “inactive” each time. The Potency is 2.22 µM (active) in assay [4], 11.1 µM (active) in assay [5] and 0.3 µM (active) in [6].

`CC(C)(c1ccc(O)c(-c2ccccc2)c1)c1ccc(O)c(-c2ccccc2)c1`: the Potency in [1] was 17.8 µM (active); in assay [4], 63.3 µM (active); in assay [5] it was 17.8 µM (active); in assay [8], 3.17 µM (active); in assay [6], 35.6 µM (active); in [9], 5.03 µM (active). The Potency result in assay [2] and in assay [3] was “inactive” each time.

Turning to `N#CCCSCCC#N`, the Potency result in assay [1], in assay [2], in assay [3], in assay [4], in [5] and in assay [8] was “inactive” each time. Further, the Potency entry in assay [7] is “inactive”.

Consider `C[C@H]1O[C@@H](O[C@H]2[C@@H](O)C[C@H](O[C@H]3[C@@H](O)C[C@H](O[C@H]4CC[C@@]5(C)[C@H](CC[C@@H]6[C@@H]5CC[C@]5(C)[C@@H](C7=CC(=O)OC7)CC[C@]65O)C4)O[C@@H]3C)O[C@@H]2C)C[C@H](O)[C@@H]1O`, for which the Potency entry in assay [1], in assay [2], in assay [3], in assay [4], in [5] and in [8] was “inactive” each time. For the same compound, the Potency entry in [7] was “inactive”.

Consider `COC(=O)N(C(=O)N1COC2(C(=O)OC)Cc3cc(Cl)ccc3C2=N1)c1ccc(OC(F)(F)F)cc1` (stereo unspecified), for which the Potency result in assay [1], in [2], in [3], in assay [4], in assay [6] and in [7] was “inactive” each time. The Potency in assay [5] was 0.195 µM (active).

On to `CN(C)c1ccc(N=Nc2ccccc2)cc1`, for which the Potency result in assay [1], in [2], in [3], in assay [7] and in assay [9] was “inactive” throughout. Besides, the Potency is 40 µM (active) in [4], 20 µM (active) in [5] and 15.9 µM (active) in assay [8].

Take `CCCOCC(=Nc1ccc(Cl)cc1C(F)(F)F)n1ccnc1`: the Potency entry in assay [1], in assay [2] and in [3] was “inactive” in each case. Also, the Potency in assay [4] is 35.6 µM (active); in assay [5], 0.71 µM (active); in assay [8] it was 5.03 µM (active); in assay [7], 48.9 µM (active); in [9], 0.283 µM (active).

On to `CCC[CH2][Sn]([CH2]CCC)([CH2]CCC)[O]C(=O)c1ccccc1`, for which the Potency result in [1], in assay [2] and in assay [3] was “inactive” in each case. The Potency in assay [4] is 1.12 µM (active); in assay [5] it was 1.59 µM (active); in assay [7] it was 4.9 µM (active); in assay [9] it was 35.6 µM (active).

With `CC1(C)C(/C=C(\Cl)C(F)(F)F)C1C(=O)OC(C#N)c1cccc(Oc2ccccc2)c1` (stereo unspecified), the Potency result in [1], in assay [2], in [3], in assay [4], in assay [7] and in [9] was “inactive” each time. Besides, the Potency in [5] was 8.09 µM (active).

For `Oc1ccc(C2(c3ccc(O)cc3)c3ccccc3-c3ccccc32)cc1`, the Potency in assay [1] is 39.9 µM (active); in [4] it was 79.6 µM (active); in assay [5], 25.2 µM (active); in assay [6] it was 79.6 µM (active); in assay [9], 17.8 µM (active). In addition, the Potency entry in [2], in assay [3] and in assay [7] was “inactive” each time.

Consider `C[C@]12CC[C@H]3[C@@H](CCC4=CC(=O)CC[C@@]43C)[C@@H]1CC[C@@H]2O`, for which the Potency result in assay [1], in assay [2], in assay [3], in assay [4], in assay [5] and in assay [9] was “inactive” in each case.

Take `O=[N+]([O-])c1ccc2ccc3cccc4ccc1c2c34`: the Potency result in assay [1], in assay [2], in [3], in assay [5], in assay [7] and in [9] was “inactive” throughout. Besides, the results for the Potency in assay [4] and in assay [6] were 31.7 µM (active) and 0.224 µM (active), respectively.

On to `ClC1=C(Cl)[C@]2(Cl)[C@H]3[C@H]([C@H]4C=C[C@H]3C4)[C@@]1(Cl)C2(Cl)Cl`, for which the Potency result in [1], in assay [2], in assay [3] and in assay [4] was “inactive” in each case. Besides, the values for the Potency in [5] and in [9] were 15.9 µM (active) and 1 µM (active), respectively.

Turning to `C[C@@H]1O[C@@H](O[C@@H]2C=C3CC[C@@H]4[C@H](CC[C@]5(C)[C@@H](c6ccc(=O)oc6)CC[C@]45O)[C@@]3(C)CC2)[C@H](O)[C@H](O)[C@H]1O`, the Potency result in assay [1], in assay [2], in [3], in assay [4], in assay [5] and in [6] was “inactive” in each case. Besides, the Potency entry in [7] and in assay [9] was “inactive” each time.

Regarding `COc1ccc(OC)c(C=O)c1`, the Potency entry in assay [1], in assay [2], in assay [3], in assay [4], in [7] and in assay [9] was “inactive” in each case. Further, the Potency in [6] is 28.3 µM (active).

On to `CCCCCCCCCCCCCCC(Br)C(=O)O` (stereo unspecified), for which the Potency entry in assay [1], in [2], in assay [3], in assay [4], in assay [5] and in assay [7] was “inactive” in each case. For the same compound, in [9], the Potency result is “inactive”.

As to `CC(C)CCCCCOC(=O)c1ccccc1C(=O)OCCCCCC(C)C`, the Potency entry in [1], in assay [2], in assay [3] and in [7] was “inactive” throughout. The Potency in [4] is 27.9 µM (active); in [5], 39.5 µM (active); in assay [6], 35.2 µM (active); in assay [9] it was 2.79 µM (active).

`CC(=O)OC1(c2ccccc2)CCN(CCc2ccccc2)CC1`: the Potency entry in assay [1], in assay [2], in assay [3] and in assay [9] was “inactive” throughout. In addition, the Potency in assay [4] was 0.727 µM (active); in assay [5], 40.9 µM (active); in assay [7] it was 25.1 µM (active).

Consider `CC(C)C(=O)Cl`, for which the Potency result in assay [1], in assay [2], in assay [3], in assay [4], in assay [5] and in [7] was “inactive” throughout. Besides, the Potency result in assay [9] was “inactive”.

On to `Cc1cc(C)c(C2=C(OC(=O)CC(C)(C)C)C3(CCCC3)OC2=O)c(C)c1`, for which the Potency entry in assay [1], in assay [2], in assay [3], in assay [4] and in assay [6] was “inactive” each time. In addition, the Potency in assay [9] was 37.3 µM (active).

Consider `CCCCCCCCCCCCCN1CC(C)OC(C)C1` (stereo unspecified), for which the Potency result in assay [1], in [2], in assay [3], in assay [5], in assay [6] and in assay [9] was “inactive” throughout. Also, the Potency in assay [4] was 22.4 µM (active); in assay [7], 13.8 µM (active).

In the case of `O=[N+]([O-])c1ccc(Oc2ccc(C(F)(F)F)cc2[N+](=O)[O-])cc1`, the Potency result in assay [1], in assay [2], in assay [3] and in assay [9] was “inactive” throughout. The Potency in assay [4] is 22.4 µM (active); in assay [5] it was 0.894 µM (active); in assay [6] it was 31.7 µM (active); in assay [7] it was 6.16 µM (active).

Turning to `CCOP(=S)(OCC)OC(Cl)C(Cl)(Cl)Cl` (stereo unspecified), the Potency in [1] is 79.6 µM (active); in assay [2], 31.7 µM (active); in assay [3] it was 28.3 µM (active); in assay [5], 39.9 µM (active); in assay [6] it was 35.6 µM (active); in assay [9], 3.99 µM (active). The Potency entry in assay [4] was “inactive”.

For `CCN`, the Potency result in assay [1], in assay [2], in assay [3], in assay [4], in [5] and in [9] was “inactive” each time.

`O=c1c(C2CC(c3ccc(-c4ccc(Br)cc4)cc3)Cc3ccccc32)c(O)sc2ccccc12` (stereo unspecified): the Potency result in assay [1], in [2], in assay [3], in [4], in [6] and in [7] was “inactive” each time. Also, in [9], the Potency entry was “inactive”. Besides, the Potency in assay [8] is 5.49 µM (active).

For the origin of these results see PubChem BioAssay (Tox21).
